From PubChem BioAssay AID588342 (National Center for Advancing Translational Sciences (NCATS), 2011) come the findings set out here.

About 25,000 (6.9%) of roughly 360,000 compounds were called active. Not shown: some 9% with an inconclusive outcome. Calls come from the whole dose curve; as a rule, active = well fitted inhibition curve with a large enough effect; inconclusive = small, poorly fitted or top-dose-only effect; inactive = flat fitted curve, though single readings scatter. The list comes from a sample in which actives are over-represented; it also holds similar structures and randomly drawn compounds. Entries that show only a call come without a potency.
Potency is the fitted concentration of half-maximal effect.

Luciferin 4-monooxygenase (Photinus pyralis), sequence (P08659 whole entry, looked up): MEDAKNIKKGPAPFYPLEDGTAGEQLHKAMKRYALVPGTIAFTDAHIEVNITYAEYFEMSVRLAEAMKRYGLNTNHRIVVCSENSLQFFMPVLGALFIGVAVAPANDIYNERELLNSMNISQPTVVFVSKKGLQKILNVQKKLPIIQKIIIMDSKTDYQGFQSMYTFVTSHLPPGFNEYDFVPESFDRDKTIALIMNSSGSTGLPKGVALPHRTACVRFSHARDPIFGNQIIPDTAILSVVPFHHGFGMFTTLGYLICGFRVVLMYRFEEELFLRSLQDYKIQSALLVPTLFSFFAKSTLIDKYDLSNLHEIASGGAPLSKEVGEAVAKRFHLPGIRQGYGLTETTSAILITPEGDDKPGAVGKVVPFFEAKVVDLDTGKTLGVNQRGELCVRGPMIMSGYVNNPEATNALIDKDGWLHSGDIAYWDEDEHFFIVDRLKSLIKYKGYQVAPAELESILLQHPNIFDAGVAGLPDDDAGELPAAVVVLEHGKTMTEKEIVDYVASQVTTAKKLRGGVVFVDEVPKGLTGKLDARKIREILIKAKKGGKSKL

The experiment concerns the target Luciferin 4-monooxygenase (Photinus pyralis) (UniProt P08659). Put plainly: qHTS profiling assay for firefly luciferase inhibitor/activator using purifed enzyme and Km concentrations of substrates (counterscreen for miR-21 project). Note: nearly all actives have a fitted effect of over 55% in size. Particulars: purified FLuc, luminescence inhibition; series mostly up to 57.5 µM. The method in brief:
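Biochemical qHTS of compounds, final roughly 60 µM downward over six points, against 10 nM purified firefly luciferase using Km concentrations of substrates (10 uM D-luciferin, 10 uM ATP) in Tris acetate pH 7.5 buffer; luminescence output.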
Consider `Cc1cc(OCc2cc(C(=O)NCc3cc(C(C)C)no3)no2)cc(C)c1Cl`, for which the Potency is 4.78 µM (active).
With `CN(Cc1ccc(F)cc1)C(=O)COc1ccc2ccccc2c1` the entry was “inactive”.
On to `c1cc(-c2nn[nH]n2)ccc1CN1CCCCC1`, for which the Potency result was “inactive”.
As for `COCCNS(=O)(=O)c1cc(-c2nn3c(C)nnc3c3ccccc23)ccc1C`, the entry is “inactive”; as for `Cc1cccc(C)c1OCCN1CCOCC1`, “inactive”.
With `Cc1ccc(C(=O)Cn2cc([N+](=O)[O-])nc2C)cc1` the entry was “inactive”; with `Cc1ccn(CCC(=O)N2c3ccccc3CC2C)n1` (stereo not given), “inactive”; with `Cc1ccccc1Nc1scc(-c2ccc(Br)cc2)[n+]1-c1ccccc1C`, “inactive”.
With `O=S(=O)(c1ccc(Br)cc1)c1nnn2c1nc(NC1CCCCCC1)c1sccc12` the entry was “inactive”; with `C/C(=N\NC(=O)c1ccc(NS(=O)(=O)c2cccs2)cc1)c1ccc2ccccc2c1`, 19 µM (active).
As for `Cc1ccc(Nc2nc(N3CCOCC3)nc(N3CCOCC3)n2)cc1Cl`, the Potency result was “inactive”.
As for `O=C(NCc1cccs1)C1CCN(S(=O)(=O)c2ccc(Cl)cc2)CC1`, the entry is “inactive”; as for `Cc1c(NC(=O)C(C)OC(=O)c2cc3c4ccccc4n(C)c3s2)c(=O)n(-c2ccccc2)n1C` (stereo not given), “inactive”.
With `O=C(CN1C2=NCCN2c2ccccc21)c1cccs1`, the Potency entry is “inactive”.
As for `Cc1ccc(C(=O)CC2(O)C(=O)N(CCc3ccccc3)c3ccc(Br)cc32)cc1` (stereo not given), the entry is “inactive”.
As for `CCOC(=O)C1(Cc2ccccc2C)CCCN(C(=O)c2ccc(COC)o2)C1` (stereo not given), the figure is 21.3 µM (active); as for `CCOC(=O)c1c(C)[nH]c(C(=O)NCCN2CCOCC2)c1C`, “inactive”.
As for `COc1cc(/C=C(/NC(=O)c2ccccc2)C(=O)Nc2cccc(O)c2)c([N+](=O)[O-])cc1OC`, the entry is “inactive”; as for `Cc1ccc(CNS(=O)(=O)c2ccc(C(=O)N(C)C)s2)cc1`, “inactive”; as for `COc1ccc(NC(=O)CSc2nc3ccccc3c(=O)n2C)cc1`, “inactive”.
With `CC(=O)CSc1nnc(CSc2ncccn2)n1C1CCCCC1`, the Potency result is “inactive”.
As for `CCOC(=O)c1sc(NC(=O)c2cc(S(=O)(=O)N3CCOCC3)ccc2C)nc1C`, the Potency result was “inactive”.
`O=C(c1ccncc1)N1CCN(c2ccc3ccccc3n2)CC1`: the Potency entry was “inactive”.
As for `Cc1ccc(/C=N/NC(=O)Cn2ccc(C(F)(F)F)n2)o1`, the entry is “inactive”.
As for `CC(=O)Nc1ccc(S(=O)(=O)NC(C)C(=O)OCCOc2ccc(F)cc2)cc1` (stereo not given), the entry is “inactive”; as for `CCc1c(C)nc2cc(-c3cccs3)[nH]n2c1=O`, 16.9 µM (active); as for `N#C/C(=C(/O)Cc1cccc2ccccc12)c1nc2ccccc2s1`, “inactive”.
With `O=C(Nc1cccc(Cl)c1)Nc1ccccc1NS(=O)(=O)c1cccs1` the figure was 16.9 µM (active); with `O=C(OCC(=O)c1c[nH]c2ccccc12)c1cccc(O)c1`, 9.53 µM (active).
Turning to `COCCN1C(=O)C(=O)/C(=C(/O)c2ccc(S(=O)(=O)N3CCOCC3)cc2)C1c1ccc(O)c(OC)c1` (stereo not given), the Potency entry was “inactive”.
As for `COc1ccc(S(=O)(=O)N2CCN(CC(=O)NCC3(N4CCOCC4)CCCCC3)CC2)cc1`, the entry is “inactive”; as for `CC(C)CCN(C(=O)Nc1ccc(Cl)c(Cl)c1)C(C)c1cccs1` (stereo not given), “inactive”.
On to `CCCn1c(=N)n(CC(O)COc2ccccc2OC)c2ccccc21` (stereo not given), for which the Potency result is “inactive”.
As for `N#Cc1ccc(C(=O)Nc2cccc3cccnc23)c(F)c1`, the entry is “inactive”; as for `Cc1ccc(C(=O)NC(=S)Nc2ccc(N3CCOCC3)cc2)cc1`, “inactive”.
As for `COCCCN(C(=S)Nc1c(C)cc(C)cc1C)C(C)c1ccncc1` (stereo not given), the entry is “inactive”; as for `O=C(Nc1ccc(F)cc1)c1cc2c(s1)CCCC2`, 1.9 µM (active); as for `CC(C)(C)c1ccc(C(=O)Nc2ccc3c(c2)CCCN3C(=O)c2cccs2)cc1`, “inactive”.
With `CC(C)c1ccc(Nc2ncccc2C#N)cc1` the figure was 15.1 µM (active).
Regarding `O=C(c1nnc(-c2ccc(Cl)cc2)o1)C1CCCC1`, the Potency is 5.36 µM (active).
Regarding `COc1ccc(CCN=C2SCC(=O)N2Cc2ccccc2)cc1OC`, the Potency result is “inactive”.
Consider `COc1ccc(-n2cnnc2SCC(=O)Nc2cccc([N+](=O)[O-])c2)cc1`, for which the Potency entry was “inactive”.
With `CCN(C(=O)CSc1nc(N)cc(=O)[nH]1)C1CCS(=O)(=O)C1` (stereo not given) the entry was “inactive”; with `Cc1cccc(-c2nc(SCc3ccc(Br)cc3)n3[nH]c(=O)cc3n2)c1`, “inactive”; with `COc1ccc2oc(=O)cc(-c3cc4ccccc4o3)c2c1`, “inactive”.
With `Cc1nn(CC(=O)O)c(=O)c2cc3cc(F)ccc3n12` the entry was “inactive”.
As for `O=C(CCSCc1cccc(F)c1)NCc1ccccc1`, the entry is “inactive”; as for `COc1ccc(NC(=S)N2N=CCC2c2ccccc2)cc1` (stereo not given), 4.78 µM (active).
For `COc1cc(OC)cc(C(=O)NCCSCc2ccco2)c1`, the Potency result was “inactive”.
With `C=CCC1(CC=C)CCCN1C(=O)c1cc(COc2ccc(-n3cncn3)cc2)on1` the entry was “inactive”.
With `O=C(CN1CCCCC1)Nc1ccccc1C(=O)NC1CC1` the entry was “inactive”; with `COC(=O)c1ccc(NCC(=O)c2ccccc2)cc1`, 1.51 µM (active); with `COc1ccc2oc(=O)c(C(=O)N3CCN(c4ccccc4F)CC3)cc2c1`, “inactive”.
With `CCC1=NN2C(=N)/C(=C/c3cc(C)n(-c4ccccc4)c3C)C(=O)N=C2S1` the figure was 26.9 µM (active).
`COc1ccc(/C=C/c2nc(C#N)c(NCc3ccc(F)cc3)o2)cc1OC`: the Potency entry was “inactive”.
As for `CC(C)(C)NC(=O)CSc1nc(-c2ccc(F)cc2)cc(C(F)(F)F)n1`, the entry is “inactive”; as for `CCOc1ccc2oc(=O)cc(CN3CCN(C(=O)c4ccc(F)cc4)CC3)c2c1`, “inactive”; as for `Nc1[nH]c(=S)nc2nc(-c3ccccc3)c(-c3ccccc3)nc12`, “inactive”.
Take `COc1ccc(N2CCN(C(=O)CSCc3nc(-c4ccccc4Cl)oc3C)CC2)cc1`: the Potency result is “inactive”.
For `COc1cc(NC(=O)c2ccc3c(c2)OCO3)ccc1NC(=O)c1cccs1`, the Potency was 10.7 µM (active).
As for `O=C(COC(=O)CCCNC(=O)c1ccc(Cl)cc1)Nc1cc(Cl)ccc1Cl`, the figure is 16.9 µM (active).
As for `Cc1cc(-c2n[nH]c(=S)n2/N=C/C(Br)=C/c2ccccc2)n[nH]1`, the entry is “inactive”; as for `CCOc1ccc(/C=N\NC(=O)c2c(C)nc3cc(C)ccn23)cc1`, “inactive”.
With `COc1ccc2[nH]c(C(=O)N3CCN(C)CC3)c(C)c2c1` the entry was “inactive”; with `CCN1C(=O)/C(=C2\SC(N3CCCCC3)=NC2=O)c2ccccc21`, 3.38 µM (active); with `CCOC(=O)c1c(C)[nH]c(CCC(=O)NCCCN2CCN(c3cccc(Cl)c3)CC2)c1C`, “inactive”.
Take `CC(C)OCCCNC(=O)c1cc(Sc2ccc(F)cc2)nc2ccccc12`: the Potency entry is “inactive”.
As to `CC(C)c1ccc(/C=C/C(=O)NNC(=O)c2cccnc2)cc1`, the Potency was 12 µM (active).
With `CC(C)(C)C(=O)Nc1ccc(-c2cn3cccnc3n2)cc1` the figure was 7.57 µM (active).
For the compound `CCc1ccccc1NC(=O)c1cnn(-c2ccc(F)cc2)c1C1CCNCC1`, the Potency entry was “inactive”.
